Compound activity as filed in PubChem.
In the library only some 3.5% were active in any assay of this set; here they are far more common.
MITF primary: human MITF inhibition, primary screen; AlphaScreen MITF homodimerization, bead proximity signal; inhibition, % at 2.6 µM; 650,000 compounds, 0.91% hits; in the data active = inhibition above about 50%
GPR151 activ: human GPR151 activation; PathHunter beta-arrestin GPR151 cells, luminescence; activation, % at 11.2 µM; 650,000 compounds, 1% hits; AID 1508602; in the data active = activation above about 4.9%
Target sequence (Q8TDV0 whole entry, looked up): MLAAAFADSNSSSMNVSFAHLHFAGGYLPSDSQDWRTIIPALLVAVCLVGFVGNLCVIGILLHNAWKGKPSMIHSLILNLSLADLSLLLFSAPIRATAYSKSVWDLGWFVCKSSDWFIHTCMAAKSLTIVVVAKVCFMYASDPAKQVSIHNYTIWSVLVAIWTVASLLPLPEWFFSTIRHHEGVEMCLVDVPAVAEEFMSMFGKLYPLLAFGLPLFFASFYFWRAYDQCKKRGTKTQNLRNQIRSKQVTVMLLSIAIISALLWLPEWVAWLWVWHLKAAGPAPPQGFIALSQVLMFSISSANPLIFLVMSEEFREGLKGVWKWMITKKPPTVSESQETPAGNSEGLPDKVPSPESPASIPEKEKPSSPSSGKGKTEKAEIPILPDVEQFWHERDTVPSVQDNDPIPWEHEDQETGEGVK
TEAD-YAP block: TEAD-YAP interaction inhibition; HEK-TIYL cells, TEAD-Gal4/YAP UAS-luciferase luminescence; inhibition, % at 9.12 µM; 640,000 compounds, 1.4% hits; in the data active = inhibition above about 32%
FBW7 activator: human FBW7 E3 ligase activation, primary screen; AlphaScreen FBW7–phospho-cyclin E peptide binding, activator screen; normalized activity (activation), % at 26.1 µM; 650,000 compounds, 0.13% hits; AID 1259310; in the data active = normalized activity above about 1.9%;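 also: purified mutant Fbw7 with reduced substrate affinity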
GPR151 conf act: confirmation of human GPR151 activators | shares compounds with GPR151 activ | GPR151 PathHunter beta-arrestin cells, luminescence, 90 min; % of EA-reagent control over plate median | activation, % at 11.2 µM | 6,700 tested, under 10 active | AID 1508609;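 active = mean percent activation across replicates above the confirmation screen cutoff of 4.91%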
GPR119 ag: counter-screen for GPR151 activators: effect on human GPR119 | shares compounds with GPR151 activ | GPR119 PathHunter beta-arrestin cells, luminescence, 90 min; 0 = compound-well median, 100 = enzyme-acceptor control | 6,700 compounds, 0.3% hits | activation, % at 11.2 µM;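 active = mean percent activation in the counterscreen above 29.09%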;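 also: counterscreen on off-target GPR119 to flag nonselective hits from the GPR151 activator screen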
Large screens that a line does not name were inactive (follow-up assays come after a bar, where shown); ! = not confirmed by another sample.

O=[N+]([O-])c1cccc(-c2nnc(-c3cccc(S(=O)(=O)N4CCOCC4)c3)o2)c1	none
Cc1ccc(S(=O)(=O)NCC2COC3(CCCC3)O2)c(C)c1 (stereo not drawn)	none
CCOc1cc(/C=N/NC(=O)c2nnn(-c3nonc3N)c2CC)ccc1O	GPR151 activ 6.9 | GPR151 conf act inactive | GPR119 ag inactive
CCOC(=O)c1ccccc1NC(=O)CN(c1ccc(F)c(Cl)c1)S(C)(=O)=O	GPR151 activ 5.2 | GPR151 conf act inactive | GPR119 ag inactive
COc1cccc(C2NC(=O)NC(C)=C2C(=O)OC(C)C)c1OC (stereo not drawn)	none
CCC1CCC(=NNC(=O)COc2ccc(C#N)cc2)CC1 (stereo not drawn)	none
Cc1cc(I)ccc1NC(=O)COC(=O)CC1CC2CCC1C2 (stereo not drawn)	none
CCOc1cc(/C=N/NC(=O)c2nnn(-c3nonc3N)c2-c2ccccc2)ccc1O	none
Nn1c(SCC(=O)Nc2ccc3c(c2)OCCO3)nnc1-c1ccc(Cl)cc1	none
CC(C)CCN1C(=O)C(C)(C)COc2cc(NC(=O)c3ccc4c(c3)OCO4)ccc21	GPR151 activ 5.6 | GPR151 conf act inactive | GPR119 ag inactive
Cn1c(=O)c2c(nc(Br)n2CC(O)COc2ccc3ccccc3c2)n(C)c1=O (stereo not drawn)	none
Cc1ccc(N(CC(=O)Nc2cccc(Cl)c2C)S(C)(=O)=O)cc1C	GPR151 activ 5.3 | GPR151 conf act inactive | GPR119 ag inactive
Cc1nc(NC(=O)/C=C/c2ccccc2)sc1C(=O)NCc1ccccc1	none
CCOC(=O)C1=C(C)N(C)C(SC)=NC1c1ccco1 (stereo not drawn)	GPR151 activ 6.4 | GPR151 conf act inactive | GPR119 ag inactive
COC(=O)c1c(NC(=O)C2CC2)sc2c1CCN(C(C)=O)C2	none
CC1=NN(c2ccccc2)C(=O)/C1=C\c1c(C)[nH]n(-c2ccc(C)cc2)c1=O	none
Cn1c(-c2cccc([N+](=O)[O-])c2)cnc1NC(=O)c1cccc([N+](=O)[O-])c1	none
COC(=O)c1cc(S(=O)(=O)Nc2c(C)cc(C)cc2C)cn1C	none
CCCOc1ccc([N+](=O)[O-])cc1C=C1C(=O)NC(=S)NC1=O	GPR151 activ 5.1 | GPR151 conf act inactive | GPR119 ag inactive
CCOc1ccccc1OCCCNC(C)(C)C	none
Clc1ccccc1OCCN1CCNCC1	GPR151 activ 5.4 | GPR151 conf act inactive | GPR119 ag inactive
Oc1ccccc1CNC1CCN(Cc2ccccc2)CC1	none
COc1ccc(S(=O)(=O)N(CC(=O)N2CCOCC2)Cc2ccccc2)cc1C	none
COCc1cc(C)n(CC(=O)Nc2ccc(OC)c(Cl)c2)c(=O)c1C#N	none
CCOC(=O)c1sc2ncn(Cc3ccc(C(F)(F)F)cc3)c(=O)c2c1C	GPR151 activ 6.2 | GPR151 conf act inactive | GPR119 ag inactive
COCCN1CCN(Cc2nc(NCc3ccc(C)o3)c3ccccc3n2)CC1	GPR151 activ 11 | GPR151 conf act inactive | GPR119 ag inactive
COc1cc(Cl)cc(/C=C2\C(=O)NN(c3ccccc3)C2=O)c1O	GPR151 activ 5.7 | GPR151 conf act inactive | GPR119 ag inactive
CC1(C)Oc2ccc(C(=O)N3CCCC3)cc2N(CC(=O)Nc2ccc(Cl)cc2)C1=O	none
CCCCCCCCCCCCCCCC(=O)NCCO	GPR151 activ 9.1! | GPR151 conf act inactive | GPR119 ag inactive
CCOC(=O)C1=C(N)n2c(s/c(=C/c3ccccc3)c2=O)=C(C(=O)OCC)C1c1ccccc1 (stereo not drawn)	none
O=C(Nc1ccc(C(F)(F)F)cc1)c1ccccc1[N+](=O)[O-]	none
CC(=O)Nc1ncc(Cc2ccc(Cl)cc2)s1	none
O=C(CSc1nc2ccccc2c(=O)n1CC1CCC(C(=O)NCc2ccccc2Cl)CC1)c1ccc(Cl)cc1 (stereo not drawn)	none
N#Cc1ccsc1NC(=O)c1cccc(Cl)c1Cl	none
COc1ccc2cc3cc(C(=O)NCCCN4CCCCCC4)oc3nc2c1	none
COc1ccc(CNC(=O)c2ccc(OC(C)C)cc2)cc1	none
CCOC(=O)c1[nH]c2c(c1C)C(=O)CC(c1ccc(OC)c(OC)c1)C2 (stereo not drawn)	none
CCC(=O)NC(c1nnc2n1CCN(Cc1ccc(C)c(C)c1)CC2)C(C)C (stereo not drawn)	GPR151 activ 9.8 | GPR151 conf act inactive | GPR119 ag inactive
CN(C)S(=O)(=O)c1ccc(C(=O)OCc2nc3ccccc3s2)cc1	GPR151 activ 6.9 | GPR151 conf act inactive | GPR119 ag inactive
CCC1Sc2cc(S(=O)(=O)CCC(=O)NCc3cccnc3)ccc2NC1=O (stereo not drawn)	GPR151 activ 7.5 | GPR151 conf act inactive | GPR119 ag inactive
COc1cccc(OC)c1OCC(O)CN1CCN(c2ccccc2)CC1 (stereo not drawn)	GPR151 activ 6.3 | GPR151 conf act inactive | GPR119 ag inactive
COc1ccc(NC(=O)/C=C/C(=O)O)cc1	none
COc1cc(OC)cc(-n2nc(C(=O)NCCc3ccc(OC)c(OC)c3)c3ccccc3c2=O)c1	none
O=C(Nc1ccc2ccccc2c1)c1c(F)c(F)c(C(=O)Nc2ccc3ccccc3c2)c(F)c1F	none
CC(C)(C)C(=O)/C=C(\N)Cc1ccccc1	GPR151 activ 8.1 | GPR151 conf act inactive | GPR119 ag inactive
C=CCNC(=O)CN1CCC(O)(c2cccnc2)CC1	GPR151 activ 6.2 | GPR151 conf act inactive | GPR119 ag inactive
Cc1c(C(=O)N2CCN(c3ccccc3Cl)CC2)nnn1-c1nc2c(s1)CCCC2	GPR151 activ 9.4 | GPR151 conf act inactive | GPR119 ag inactive
O=C(Nc1nnc(-c2ccc3c(c2)OCCO3)o1)c1ccc2c(c1)OCCO2	none
CC(=O)OCCCNc1cc(SC2CCCCC2)c2nonc2c1[N+](=O)[O-]	none
Cc1cc(C)n2nc(C(=O)N/N=C/c3cc(Cl)cc([N+](=O)[O-])c3O)nc2n1	none
CCOc1ccc(C(=O)Nc2nc3c(ccc4ccccc43)s2)cc1	GPR151 activ 5.5 | GPR151 conf act inactive | GPR119 ag inactive
COc1ccc(-c2cc(C(F)(F)F)n3nc(C(=O)NCc4cccs4)cc3n2)cc1OC	GPR151 activ 7.2 | GPR151 conf act inactive | GPR119 ag inactive
O=C(c1oc2ccccc2c1N1CCCCC1)N1CCCCC1	GPR151 activ 5.0 | GPR151 conf act inactive | GPR119 ag inactive
Cc1oc2cc(OCC(N)=O)ccc2c(=O)c1Oc1ccccc1F	none
CCOC(=O)c1nc(Nc2ccc(OC(C)C)cc2)c2ccccc2n1	GPR151 activ 8.8 | GPR151 conf act inactive | GPR119 ag inactive
CCOc1ccc2nc(Nc3nccc(C)n3)nc(C)c2c1	GPR151 activ 9.0 | GPR151 conf act inactive | GPR119 ag inactive
Cc1ccc(C)c(N2CCN(C(=O)CCc3nc(-c4ccccc4F)no3)CC2)c1	GPR151 activ 5.5 | GPR151 conf act inactive | GPR119 ag inactive
COc1ccccc1OCc1nnc(SCCN2CCOCC2)o1	GPR151 activ 5.9 | GPR151 conf act inactive | GPR119 ag inactive
